Measured values: PubChem BioAssay AID686979 (National Center for Advancing Translational Sciences (NCATS), 2013)
Values joined by “and” are separate entries in the source; they are usually repeats but may differ in a detail not shown here. Equal entries are not always repeated. About 50,000 (12%) of roughly 420,000 compounds were called active. Where a call stands in place of a potency, no number is given. About 26% were inconclusive and are not listed. The call rests on the fitted dose curve; in most records, active means well fitted inhibition curve with a large enough effect; inconclusive means small, poorly fitted or top-dose-only effect; inactive means flat fitted curve, though single readings scatter. The full list was thinned out, with actives kept by preference. The source holds several records for some structures; these can differ, active in one and inactive in another.

Assay: qHTS for Inhibitors of human tyrosyl-DNA phosphodiesterase 1 (TDP1): qHTS in cells in presence of CPT; further: nearly all actives have a fitted effect of over 55% in size
Details: chicken DT40 Tdp1-/-;hTDP1 cells + 20 nM CPT, ATP luminescence, 48 h; series mostly up to 46.2 µM
Summary of the method: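 Cell growth measured by CellTiter-Glo luminescence after a minimum 48 h, 37 C compound exposure with 20 nM CPT in Tdp1-knockout DT40 cells stably expressing hTDP1, seeded 400/well; qHTS titration format.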
Potency means the concentration at half of the fitted maximal effect.

SMILES	Potency	activity change, negative = growth inhibition
Cn1c(N)c(C(=O)COC(=O)c2ccccc2NCc2ccco2)c(=O)n(C)c1=O	inactive	
CCNS(=O)(=O)c1ccc(NC(=O)CSc2nc(-c3ccco3)cc(C(F)(F)F)n2)cc1	7.31 µM (active)	
CCc1ccccc1NC(=O)CSc1nnc(CCNC(=O)OC(C)(C)C)o1	inactive	
CC1CN(Cc2nc3c(c(=O)n(C)c(=O)n3C)n2Cc2cccc(Cl)c2)CC(C)O1 (centres undefined)	inactive	
CCCS(=O)(=O)c1ncc(Cl)c(C(=O)Nc2scc(-c3ccccc3)c2C(=O)OCC)n1	2.31 µM (active)	
COc1ccccc1C(=O)NC(=S)NC12CC3CC(CC(C3)C1)C2	inactive	
COc1ccc(/C=C/C(=O)NC(=S)NN2CCCCC2c2cccnc2)cc1 (centres undefined)	inactive	
O=[N+]([O-])c1ccc(N2CCN(c3ccc(F)cc3)CC2)cn1	inactive	
COC(=O)Cc1csc(Nc2c(C)n(C)n(-c3ccccc3)c2=O)n1	inactive	
Cc1ccc(C(C[N+](=O)[O-])c2c(C)cc3ccccn23)cc1 (centres undefined)	10.3 µM (active)	
Cc1ccc(S(=O)(=O)c2nnn3c2nc(N2CCN(c4ccccn4)CC2)c2ccccc23)cc1	inactive	
CC(=O)Nc1ccc(OCC(=O)NCc2ccc(C)cc2)cc1	inactive	
COc1ccccc1N(CC(=O)NC1CCCC1)C(=O)C1(C)CC(=O)N=C2C=CC(C)=CN21 (centres undefined)	inactive	
CC(C)Oc1ccc(CN2CCC(n3nccc3NC(=O)c3cccnc3)CC2)cc1	inactive	
CCOC(=O)c1c(C)n(C)c2ccc(OC)c(NC(=O)CN3CCC4(CC3)OCCO4)c12	inactive	
O=C(COc1ccc(-n2cnnn2)cc1)Nc1ccccc1Cl	inactive	
C=CCN(CC=C)S(=O)(=O)c1ccc(C(=O)Nc2sc3c(c2C(N)=O)CCCCC3)cc1	13 µM (active)	
CCOc1ccc(CNC(=O)c2cc(-c3ccc(Cl)s3)nc3ccccc23)cc1	20.6 µM (active)	
C/C(=N\NC(=O)c1ccoc1C)c1ccccc1O	10.3 µM (active)	
Cc1ccc(SCC2=NNC(=O)C2)cc1	inactive	
CC1=C(C(=O)N2CCOCC2)CC(CC(=O)NCc2cccs2)C(=O)N1CCCN1CCCC1=O (centres undefined)	inactive	
COc1ccc(C(=O)OCC(=O)Nc2cc(C)on2)cc1F	inactive	
COc1cccc(COC(=O)C2CCN(S(=O)(=O)c3ccc(Cl)cc3)CC2)c1OC	inactive	
C(=Nc1ccc(/C=C/c2ccnc3ccccc23)cc1)c1cc2c3c(c1)CCCN3CCC2	11.2 µM (active)	
CSc1nccc(NC(=O)c2ccc(C(C)(C)C)cc2)n1	9.2 µM (active)	
CCc1ccc(Nc2nn3c(=O)c4cc5c(cc4nc3s2)OCO5)cc1	inactive	

SMILES	Potency	activity change, negative = growth inhibition
Cc1ccc(CCNC(=O)CN2C(=O)CSc3ccc(S(=O)(=O)N4CCOCC4)cc32)cc1	inactive	
O=C(COC(=O)CSc1ccccc1)Nc1ccc(F)cc1F	inactive	
CN(C(=O)CN(CCO)CC(=O)N(C)C(C)(C)Cc1ccccc1)C(C)(C)Cc1ccccc1	inactive and 3.66 µM (active)	
CCOc1ccc(C(=O)Nc2ccc(S(=O)(=O)Nc3cc(C)on3)cc2)cc1	inactive	
CCc1ccccc1NC(=O)c1ccc(F)c(S(=O)(=O)NC2CCCCCC2)c1	inactive	
Nc1cc(N)nc(SCc2ccc(Cl)cc2)n1	inactive	
Fc1ccccc1COc1cccc2cccnc12	inactive	
CC(C)C(c1nnnn1C1CCCCC1)N1CCN(C(=O)c2ccco2)CC1 (centres undefined)	inactive	
CCN(CCCNC(=O)Cn1ncc2c([nH]c3ccccc32)c1=O)c1cccc(C)c1	inactive	
Cc1cccc(NC(=O)NC2(C)CCS(=O)(=O)C2)c1 (centres undefined)	inactive	
O=c1cc(-c2ccccc2)[nH]c2cc(F)ccc12	0.92 µM (active)	
Cc1ccc(S(=O)(=O)N2CCN(C)CC2)cc1	inactive	
O=C(COc1coc(CN2CCN(c3ccccc3)CC2)cc1=O)N1CCc2ccccc21	inactive	
COCCCNC(=O)CN1C(=O)CSc2ccc(S(=O)(=O)N3CCOCC3)cc21	inactive	
Cn1c(CNC(=O)c2ccco2)nnc1SCC(=O)N1CCN(c2ccccc2)CC1	inactive	
CC1CN(C(=O)N2CCC(C(=O)NCc3cccs3)CC2)c2ccccc2O1 (centres undefined)	inactive	
O=C(NCc1cccnc1)Nc1ccccc1F	inactive	
Cc1ccc(C(=O)c2ccc(N3CCN(C)CC3)c([N+](=O)[O-])c2)cc1	18.4 µM (active)	
CSC1=NCCN1C(=O)Cc1cccc2ccccc12	inactive	
C/C(=N\NC(=O)c1ccc(CSc2nc(C)cc(C)n2)cc1)C1CCCCC1	inactive	
Oc1c(Cl)cc(Cl)cc1/C=N/c1ncn[nH]1	inactive	
CC(C)c1c(C(=O)N/N=C/c2ccccc2C(=O)O)nnn1-c1nonc1N	inactive	
CCc1noc(C)c1C(=O)N1CCCC(N2CCN(c3ccc(F)cc3)CC2)C1 (centres undefined)	inactive	
COc1ccccc1NC(=O)C1CCCN(c2cc(C)nc3ncnn23)C1 (centres undefined)	inactive	
CCC(NC(=O)C1CCCC1)c1ccc(C)cc1 (centres undefined)	inactive	
Cc1cc(C)cc(CN2CCc3nnc(C(NS(C)(=O)=O)C(C)C)n3CC2)c1 (centres undefined)	inactive	

SMILES	Potency	activity change, negative = growth inhibition
OCC[C@H]1C[C@H](O)[C@@H](O)[C@]2(Cc3ccccc3CO2)O1	inactive	
Nc1cc(C(=O)N2CCN(c3ccccc3Cl)CC2)ccc1N1CC2CC(C1)c1cccc(=O)n1C2 (centres undefined)	inactive	
S=C(NCCC1=CCCCC1)Nc1ccccc1	16.4 µM (active)	
CC(=O)c1ccc(-c2cnc3c(NC=O)cc(-c4cccc(NS(C)(=O)=O)c4)cn23)cc1	23.1 µM (active)	
COc1ccc(OC)c(/C=N/NC(=O)c2ccc[n+](CC(=O)c3ccccc3)c2)c1	inactive	
Cc1ccc(NS(=O)(=O)c2c(C)[nH]c(C)c2C(=O)N2CCCCC2)c(C)c1	inactive	
O=C(c1cc(C2CCCCN2S(=O)(=O)c2ccccc2)on1)N1CCOCC1 (centres undefined)	inactive	
Cc1cnc(NC(=O)Cn2cnc3c2c(=O)n(C)c(=O)n3C)s1	inactive	
COC(=O)c1ccc(COC(=O)c2cnccn2)cc1	inactive	
CC(=O)NC(CC(=O)Nc1ccc(S(=O)(=O)N2CCOCC2)cc1)c1ccccc1 (centres undefined)	inactive	
Cc1oc2ncn(CC(C)C)c(=O)c2c1C(=O)N1CCN(c2ccccc2F)CC1	inactive	
O=C(OCC(=O)N1CCN(C(=O)c2ccco2)CC1)c1ccc(Cl)c(Cl)c1	inactive	
COc1ccc(C(=O)NCCc2ccc(S(N)(=O)=O)cc2)cc1OC	inactive	
S=C(NCc1ccco1)Nc1ccc2c(c1)OCCO2	inactive	
O=C1C=CC(=O)N1c1ccc(N2CCCCC2)cc1	1.16 µM (active)	
CCOc1c(OC)cccc1C(=O)NCC1(c2ccccc2)CCCC1	5.8 µM (active)	
CCCC1C(=O)N2C(N(C)C)=Nc3ccc(C)cc3N2C1=O (centres undefined)	inactive	
CC(OC(=O)c1ccccc1N1C(=O)C2C3CCC(C3)C2C1=O)C(=O)c1ccccc1 (centres undefined)	inactive	
Cc1ccc(C)c(N2CCN(C(=O)Cn3ncn4cccc4c3=O)CC2)c1	inactive	
COc1cccc(NC(=O)C(Sc2nc3ccccc3c(=O)n2CC(C)C)c2ccccc2)c1 (centres undefined)	inactive	
O=c1oc(-c2ccco2)nc2sc3c(c12)CCCCC3	inactive	
COc1ccccc1CNC(=O)COc1ccc(C)nc1[N+](=O)[O-]	inactive	
CCCCn1c(N)c(N(CCOC)C(=O)CSCC(=O)Nc2cccc(C)c2)c(=O)[nH]c1=O	inactive	
COc1ccc(CCNC(=O)CSc2nnc(CNC(=O)c3cccs3)o2)cc1OC	inactive	
Cn1cnnc1Sc1ccc(S(C)(=O)=O)cc1[N+](=O)[O-]	inactive	
CCOC(=O)C1=NN(c2ccc(Cl)cc2)/C(=C/C2=NCCc3cc(OC)c(OC)cc32)S1	inactive	

SMILES	Potency	activity change, negative = growth inhibition
CCOC(=O)CSc1nnc(-c2ccco2)n1C	inactive	
C/C=C1\C2C=C(C)CC1(N)c1ccc(=O)[nH]c1C2 (centres undefined)		-4.72% [at 92.5 µM] (inactive)
Clc1ccc(-c2nc3ccccn3c2CN2CCSCC2)cc1	29.1 µM (active)	
CC(C)NC(=O)COCc1cc(-c2ccc3c(c2)OCO3)on1	inactive	
Cc1ccc(N2C(=O)C(CC(=O)Nc3cccc(F)c3)N(CCc3ccncc3)C2=O)cc1 (centres undefined)	inactive	
NC(=O)CN1CCCC1c1ccc2c(c1)OCCO2 (centres undefined)	inactive	
O=C(Nc1nnc(-c2ccccc2)o1)c1cccc(S(=O)(=O)N2CCOCC2)c1	13 µM (active)	
Cc1nc2ccccn2c(=O)c1NC(=O)c1c(F)cccc1F	inactive	
O=C(Nc1ccc2c(c1)nc1n2CCCCC1)c1cc(S(=O)(=O)N2CCOCC2)ccc1Cl	11.6 µM (active)	
CC(C)COc1ccc(C(=O)OCC(=O)NCCC2=CCCCC2)cc1	inactive	
Nc1cc(=O)c2[nH]cnc2[nH]1	inactive	
COc1ccc(-c2nc(CS(=O)CC(=O)NCc3cccnc3)c(C)o2)cc1OC (centres undefined)	inactive	
COc1cc(C(=O)Nc2cc(C(F)(F)F)ccc2N2CCOCC2)ccc1O	inactive	
Nc1ccc(C(=O)Nc2ccccc2N)cc1	2.37 µM (active) and 5.8 µM (active)	
CCC(C(=O)OC)n1cnc2c(oc3ccccc32)c1=O (centres undefined)	inactive	
Cc1ccccc1OCC(=O)Nc1ccc2c(c1)ncn2C	inactive	
Fc1ccc(COc2cccc(-c3n[nH]c(=S)o3)c2)cc1	inactive	
COc1cc(NC(=O)C2CCN(c3cnccn3)CC2)cc(OC)c1	inactive	
CC(NC(=O)c1ccco1)c1ccc2c(c1)OCO2 (centres undefined)	inactive	
CCOc1cc(/C=N/NC(=O)c2c(C)nc3ccc(Cl)cn23)ccc1O	13 µM (active)	
N#CCCN(C(=O)COC(=O)c1ccc2c(c1)OCCO2)c1ccccc1	inactive	
FC(F)(F)c1cc(-c2ccco2)nc(N2CCOCC2)n1	inactive	
Cc1ccc(S(=O)(=O)N2CCCCC2)cc1NC(=O)c1cccnc1	inactive	
CCCCN(CC)CCCNC(=O)CS(=O)(=O)Cc1nc(-c2cccc(OC)c2)oc1C	inactive	
CCN(CC)c1ccc(/C=N/NC(=O)c2cnccn2)c(O)c1	5.17 µM (active)	
CCOC(=O)N1CCN(C(c2ccnc3ccccc23)c2nnnn2-c2c(C)cccc2C)CC1 (centres undefined)	inactive	
